An excerpt weighted towards active compounds, which were near 2% of everything screened.
Six1-Eya2 blk: qHTS Assay for Inhibitors of the Six1/Eya2 Interaction; hit rate 0.56% among 360,000; activity change, % (no concentration beside the values); AID 651725, 2012; AlphaScreen GST-Six1/His-Eya2 binding, biochemical; stronger effect = lower value; Homeobox protein SIX1 (Homo sapiens) + Protein phosphatase EYA2 (Homo sapiens), …
Target sequence (O00167 whole entry, looked up): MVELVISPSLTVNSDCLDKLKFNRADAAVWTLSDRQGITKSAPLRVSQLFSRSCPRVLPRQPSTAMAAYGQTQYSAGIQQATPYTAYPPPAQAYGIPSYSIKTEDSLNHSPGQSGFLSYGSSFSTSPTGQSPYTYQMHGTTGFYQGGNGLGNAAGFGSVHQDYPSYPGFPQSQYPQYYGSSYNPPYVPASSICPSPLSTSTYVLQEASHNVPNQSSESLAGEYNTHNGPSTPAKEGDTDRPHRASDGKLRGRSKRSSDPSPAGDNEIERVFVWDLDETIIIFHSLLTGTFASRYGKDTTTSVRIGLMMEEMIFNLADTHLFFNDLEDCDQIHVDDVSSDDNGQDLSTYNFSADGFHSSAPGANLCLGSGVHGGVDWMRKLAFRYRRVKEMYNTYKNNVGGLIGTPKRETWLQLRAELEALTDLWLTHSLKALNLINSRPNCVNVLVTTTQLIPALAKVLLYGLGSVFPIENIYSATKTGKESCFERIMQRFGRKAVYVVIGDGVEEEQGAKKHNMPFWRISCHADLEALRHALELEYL
Target sequence (Q15475 whole entry, looked up): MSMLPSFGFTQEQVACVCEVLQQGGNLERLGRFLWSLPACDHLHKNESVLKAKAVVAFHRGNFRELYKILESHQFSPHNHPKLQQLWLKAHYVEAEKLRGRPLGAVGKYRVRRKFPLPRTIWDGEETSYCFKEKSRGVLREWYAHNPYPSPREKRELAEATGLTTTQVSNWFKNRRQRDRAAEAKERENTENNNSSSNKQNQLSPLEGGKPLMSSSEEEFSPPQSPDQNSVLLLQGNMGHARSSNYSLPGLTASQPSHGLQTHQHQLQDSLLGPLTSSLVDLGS
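Homogeneous AlphaScreen proximity assay pairing GST-Six1 with His-tagged Eya2 (added as 5X mix: 250 nM and 500 nM) in 50 mM Tris pH 8.0, 300 mM NaCl, 1 mM TCEP. Glutathione donor and nickel acceptor beads; 1 h, 37 °C, dark.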
CtBP-E1A inh: qHTS Assay for Inhibitors of the CtBP/E1A Interaction; CtBP / adenovirus E1A interaction (AlphaScreen); AlphaScreen GST-E1A/His-CtBP binding, 1536-well; stronger effect = lower value; activity change, % (concentration not given with the values); hit rate 0.49% among 340,000; AID 651724, 2012
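GST-E1A and His-tagged CtBP (125 nM each as 5X stock) were preincubated with pin-transferred compound for 2 h at 37 °C in the dark, then glutathione donor and nickel acceptor beads were added for 1 h before AlphaScreen reading.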
KCNH2 WT inh: qHTS for Inhibitors of KCHN2 3.1: Wildtype qHTS; Voltage-gated inwardly rectifying potassium channel KCNH2 (Homo sapiens), Q12809; U2OS, BacMam KCNH2, thallium flux FluxOr; stronger effect = lower value; activity change, % at 1.84 µM; hit rate 0.37% among 340,000; AID 720551, 2013;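 active = maximum activity change below -70%; inconclusive = maximum activity change between -70% and -50%; inactive = maximum activity change above -50%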
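U2OS cells were transduced with wild-type KCNH2 virus (2.03 x 10^8 / mL) for 4 h at room temperature, then cultured overnight at 37 C. Thallium flux was read with FluxOr dye. Rate constants were normalized to DMSO controls.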
KCNH2 3.1 inh: qHTS for Inhibitors of KCHN2 3.1: Mutant qHTS; Potassium voltage-gated channel subfamily H member 2, brain isoform KCNH2 3.1 (human); U2OS KCNH2 3.1, thallium flux FluxOr; stronger effect = lower value; activity change, % (tested at about 1.8 µM); hit rate 0.95% among 340,000; AID 720553, 2013;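 active = maximum activity change below -70%; inconclusive = maximum activity change from -70% to -50%; inactive = maximum activity change above -50%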;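 also: thallium influx rate constant from kinetic fluorescence after stimulation buffer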
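FluxOr-based Tl+ influx in U2OS cells transduced with KCNH2 3.1 virus; rate constants normalized to DMSO controls.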
JMJD2E inh: qHTS Assay for Inhibitors of Human Jumonji Domain Containing 2E (JMJD2E). Lysine-specific demethylase 4E (Homo sapiens), B2RXH2. JMJD2E catalytic domain, FDH-coupled NADH fluorescence (FDH is formaldehyde dehydrogenase). Potency, µM (highest dose often 57.1 µM), usual class: inhibitors. hit rate 1.6% among 230,000; active = well fitted inhibition curve with a large enough effect, not every such curve was filed as active; inconclusive = small, poorly fitted or top-dose-only effect, or another doubt; inactive = no such curve, though single readings can be large or run the other way; also: nearly all actives have a fitted effect of over 50% in size
Of the large screens only hits and unclear results are named; the others gave an inactive call; ! = not confirmed by another sample. Rule as the data show it, unless noted: active = activity change below about -65%; inconclusive = mostly about -30% to -63%; inactive = weaker than that.

CN(C)CCNC(C(=O)Nc1cc(Cl)cc(Cl)c1)c1ccccc1 (stereo not given)	none
COc1ccc(C(=O)c2ccc(O)cc2)c(O)c1O	JMJD2E inh 15.8µM (no result: Six1-Eya2 blk, CtBP-E1A inh, KCNH2 WT inh, KCNH2 3.1 inh)
CCc1cc(C(=O)N/N=C/c2ccc(O)cc2O)c2ccccc2n1	Six1-Eya2 blk -92.6, CtBP-E1A inh -96.8 (no result: JMJD2E inh)
FC(F)(F)c1ccccc1Nc1nccs1	none
O=C(Nc1nc(-c2ccc(S(=O)(=O)N3CCCCCC3)cc2)cs1)c1cccs1	Six1-Eya2 blk inconclusive, CtBP-E1A inh -70, JMJD2E inh inconclusive
Cc1ccc(C(=O)N/C(=C\c2cccs2)C(=O)N2CCCCCC2)cc1	none
COC(=O)c1ccc(OC(=O)/C=C/c2ccco2)cc1	Six1-Eya2 blk -85, CtBP-E1A inh -93 (no result: JMJD2E inh)
COc1ccccc1NS(=O)(=O)c1cc(NC(=O)c2cnccn2)ccc1N1CCOCC1	Six1-Eya2 blk inconclusive, CtBP-E1A inh -73
O=C(C[n+]1cc(-c2ccc(Cl)cc2)n2c1CCCCC2)c1ccccc1	KCNH2 3.1 inh -130
C/C(CCc1ccc2c(c1)OCO2)=N\NC(=O)c1ccccc1	none
CCOC(=O)c1ccccc1NC(=O)CSc1ccc(-c2ccccn2)nn1	Six1-Eya2 blk -84, CtBP-E1A inh -86 (no result: JMJD2E inh)
N#CC1=C2N=C(N)c3ccccc3N2C2=C(C(=O)CCC2)C1c1ccc(Cl)cc1 (stereo not given)	none
Cc1noc(C)c1COc1ccccc1C(=O)N1CCN(S(=O)(=O)c2ccccc2C#N)CC1	none (no result: JMJD2E inh)
CN(C)CCN(Cc1ccccc1)c1ccccn1	JMJD2E inh 31.6µM!
Cc1ccc(C(C(=O)NC2CCCC2)N(C(=O)CCC(=O)Nc2cc(C)on2)c2ccccc2)cc1 (stereo not given)	none
CCOCCCNc1nc(=S)[nH]c2cc(OC)c(OC)cc12	Six1-Eya2 blk -83, CtBP-E1A inh -92
COC(=O)C1C(O)C(C)C(O)C(C)(O)/C=C\C=C(/C)C(=O)Nc2c(C)c(OC(C)=O)c3c(c2O)C(=O)C(C)=C2OCOC(=C23)/C(C)=C/C(C)(O)C(O)C(C)C1O (stereo not given)	JMJD2E inh 3.2µM
CC1CN(Cc2c(O)ccc3c2oc(=O)c2ccccc23)CC(C)O1 (stereo not given)	JMJD2E inh 28µM (no result: CtBP-E1A inh)
O=C(N/N=C/c1ccccc1O)NC12CC3CC(CC(C3)C1)C2	none (no result: JMJD2E inh)
c1ccc(C2CN3CCSC3=N2)cc1 (stereo not given)	none
CCCSc1nnc(Cc2cc(=O)[nH]c(=O)[nH]2)n1-c1cc(C)ccc1C	KCNH2 WT inh -89.0
COc1ccc(NC(=O)C(=O)N2N=C(C(C)C)CC2(O)C(F)(F)F)cc1 (stereo not given)	none
O=C(CN1CCN(c2cccc(Cl)c2)CC1)NCc1ccccc1	none (no result: CtBP-E1A inh, JMJD2E inh)
Cc1[nH]n2c(=O)cc(-c3ccc([N+](=O)[O-])cc3)nc2c1-c1ccccc1	none (no result: JMJD2E inh)
CC(=O)c1cc(C)ccc1OC(=O)CCN1C(=O)C2C3c4ccccc4C(c4ccccc43)C2C1=O (stereo not given)	KCNH2 3.1 inh -87
Cc1cccc(C(=O)Oc2c(Br)cc(Br)cc2/C=N/NC(=O)c2ccncc2)c1	none (no result: JMJD2E inh)
CC(=O)Nc1cc(-c2ccc(C(=O)NC3CC3)cc2)cn2c(-c3cccc(C(C)=O)c3)cnc12	none (no result: KCNH2 WT inh, KCNH2 3.1 inh, JMJD2E inh)
Cc1ccc(-n2c(SCC(=O)Nc3cc(C)on3)nc3ccccc3c2=O)cc1	none
CC(C)(C)C1CCC2(CC1)C(Nc1cccc(C(F)(F)F)c1)=NC(=S)N2CC#N (stereo not given)	none
COC(=O)c1cn(NC(=O)Cn2nc([N+](=O)[O-])c(Cl)c2C)c(=O)c2ccccc12	none
O=C(NCC(=O)N1CCCCC1)c1sc2ccccc2c1Cl	none (no result: JMJD2E inh)
COc1ccc(C(=O)Oc2ccc(C(=S)N3CCOCC3)cc2)cc1	Six1-Eya2 blk inconclusive, JMJD2E inh inconclusive
O=C1CCCC(O)=C1N=Nc1c(Cl)cc(C(F)(F)F)cc1Cl	JMJD2E inh 25µM
CCc1ccc(-c2nc(CN3CCC(C(=O)NCc4ccc(F)cc4)CC3)c(C)o2)cc1	KCNH2 WT inh inconclusive, KCNH2 3.1 inh -107
O=C(CSc1cccc[n+]1[O-])N1CCCCCC1	none
Nc1nc(CN2CCN(c3ccccn3)CC2)nc(Nc2ccc(Cl)cc2)n1	Six1-Eya2 blk inconclusive, KCNH2 WT inh -104.1
CC1(C)Cc2ccccc2C(NNC(=O)c2ccccc2)=N1	none
COc1ccc(C2C(C#N)=C(N)Nc3nc4ccccc4n32)cc1 (stereo not given)	KCNH2 WT inh -112.9, JMJD2E inh inconclusive
Cc1ccc(CNC(=O)CCS(=O)(=O)c2ccc(Br)cc2)cc1	Six1-Eya2 blk inconclusive, JMJD2E inh 11.2µM (no result: KCNH2 3.1 inh)
Cc1cccc(-c2nc3ccccc3c(=O)n2NC(=O)/C=C/c2ccc([N+](=O)[O-])cc2)c1	CtBP-E1A inh -81.0
Cc1cccc(Nc2nc(N)nc(CN3CCN(Cc4ccc5c(c4)OCO5)CC3)n2)c1	KCNH2 3.1 inh -109.9
O=C(COC(=O)Cc1ccc(Br)cc1)NCc1ccccc1	none (no result: JMJD2E inh)
COc1ccc(/C=N/NC(=O)c2ccccc2F)cc1CN1CCN(c2ccc(F)cc2)CC1	KCNH2 WT inh inconclusive, KCNH2 3.1 inh -105
Cc1c(/C=N\NC(=O)C2COc3ccccc3O2)c2ccccc2n1C (stereo not given)	none
CCOC(=O)C1(Cc2cccc(OC)c2)CCN(Cc2ccc(C)s2)CC1	KCNH2 WT inh inconclusive, KCNH2 3.1 inh -76.1
O=C(NCCCCCc1nc2ccccc2[nH]1)c1ccccc1Cl	JMJD2E inh inconclusive
Cc1ccc(-n2cc(CNCCN3CCOC3=O)c(-c3cccc(C)c3)n2)cc1	none
CCCN1CCC(=O)N([C@H](CSc2ccccc2)CC(C)C)CC1	none (no result: JMJD2E inh)
O=C1c2cccc3c([N+](=O)[O-])ccc(c23)C(=O)N1O	KCNH2 WT inh -197 (no result: CtBP-E1A inh, JMJD2E inh)
O=C(C[n+]1cccc(NC(=O)c2ccccc2)c1)c1ccccc1	none
O=C(NN=Cc1ccc(O)c(O)c1)c1ccccc1	none (no result: KCNH2 WT inh, KCNH2 3.1 inh, JMJD2E inh)
O=C(c1[nH]c(C(F)(F)F)nc1-c1ccccc1)N1CCN(c2ncc(C(F)(F)F)cc2Cl)CC1	none (no result: KCNH2 WT inh, KCNH2 3.1 inh, JMJD2E inh)
COc1cccc(/C=N/NC(=O)Cn2nc(C)c([N+](=O)[O-])c2C)c1O	Six1-Eya2 blk -95, CtBP-E1A inh -94, JMJD2E inh 11µM
Cc1ccc(-c2cc(C(=O)NCc3cnn(C)c3)c3cc(Br)ccc3n2)cc1	JMJD2E inh inconclusive
Cc1cccnc1NC(=O)Cn1nc([N+](=O)[O-])cc1C	none
COc1ccccc1Nc1nc(N)nc(CN2CCCCC2)n1	none
Cc1ccccc1C(=O)NC1CCN(CC(=O)N2CCCCC2C)CC1 (stereo not given)	KCNH2 WT inh -81 (no result: JMJD2E inh)
CCOc1ccc2nc(N3CCC(C(=O)N4CCN(C(=O)c5ccco5)CC4)CC3)sc2c1	KCNH2 3.1 inh -77
Cc1ccn2c(Cc3ccccc3)c(-c3ccccc3)nc2c1	none (no result: JMJD2E inh)
CC1(C)CC2(CC(c3ccccc3F)c3ccc(O)c(O)c3O2)NC(=S)N1 (stereo not given)	JMJD2E inh 10µM

Compound activity deposited in PubChem BioAssay by National Center for Advancing Translational Sciences (NCATS).
